Experimental findings from the supplement of paper PMC3334620 are described below.

In all, about 33,000 sequences were measured (“E-score (-0.5 to 0.5)”: median about -0.016, highest 2% from about 0.32 on). Many of the other results were omitted from the sample, so the highest values are more common in it than they were.

The target in the test is T1, Stp1 (UniProt B3LFK1).
T1 sequence: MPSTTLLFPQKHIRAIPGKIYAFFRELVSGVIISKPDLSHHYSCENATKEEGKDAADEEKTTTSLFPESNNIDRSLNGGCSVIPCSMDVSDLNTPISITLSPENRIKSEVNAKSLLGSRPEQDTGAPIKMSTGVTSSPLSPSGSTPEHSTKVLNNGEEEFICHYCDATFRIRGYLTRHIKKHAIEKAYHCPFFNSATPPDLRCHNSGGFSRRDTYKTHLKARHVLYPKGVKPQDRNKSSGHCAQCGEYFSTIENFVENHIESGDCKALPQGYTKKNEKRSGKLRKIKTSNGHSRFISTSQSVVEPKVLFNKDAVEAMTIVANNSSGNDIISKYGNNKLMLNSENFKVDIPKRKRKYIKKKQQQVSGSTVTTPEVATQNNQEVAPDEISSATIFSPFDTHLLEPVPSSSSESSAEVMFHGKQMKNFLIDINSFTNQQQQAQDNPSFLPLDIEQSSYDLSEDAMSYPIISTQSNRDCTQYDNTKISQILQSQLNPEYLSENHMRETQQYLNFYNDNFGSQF
In words: PBM E-score (8-mer binding enrichment) (E-score (-0.5 to 0.5)); higher = stronger / more preferred TF binding. Particulars: protein concentration: 200 nM; construct: GST-full length. As for the experimental part:
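Universal 'all 10-mer' protein binding microarrays (Agilent AMADID 015681) probed with GST-tagged S. cerevisiae TFs (full-length or DBD) made by in vitro transcription/translation (PURExpress), about 100-200 nM. Bound TF was detected with fluorescent anti-GST. Each ungapped 8-mer (which stands for itself and its reverse complement) is scored by the PBM enrichment score (E-score), a modified Wilcoxon-Mann-Whitney statistic from -0.5 to +0.5, computed with the Universal PBM Analysis Suite. Scale: above 0.35 generally sequence-specific binding.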
As to ATGAGGCC, the “PBM E-score” value is 0.0892.

Regarding AGGACGGG, the “PBM E-score” value was -0.271.

CGCGCTGC: the “PBM E-score” value was 0.122.

Consider ACACGCCG, for which the “PBM E-score” value is 0.351.

For ACATGGCT, the “PBM E-score” value amounted to -0.137.

For GAAGTGCC, the “PBM E-score” value was 0.309.

Regarding CCTGCGAC, the “PBM E-score” value was -0.287.

In the case of CTGCCGCC, the “PBM E-score” value came to 0.226.

Regarding CACCGTAG, the “PBM E-score” value is -0.0209.

On to AGGCACTA, for which the “PBM E-score” value is 0.301.

Regarding ACGCGGAG, the “PBM E-score” value is 0.111.

For the sequence ATGCGGAA, the “PBM E-score” value amounted to 0.164.

Consider CGGCCTTC, for which the “PBM E-score” value was 0.322.

On to ACTCACAC, for which the “PBM E-score” value was -0.063.

As to GCGGCTAA, the “PBM E-score” value worked out at 0.304.

On to AGAATCTC, for which the “PBM E-score” value was -0.0977.

As to CCCGTGCC, the “PBM E-score” value worked out at 0.33.

As to GCCGAACA, the “PBM E-score” value is 0.114.

Consider GCCCTACA, for which the “PBM E-score” value was 0.0881.

For the sequence GTGCCTTA, the “PBM E-score” value is 0.367.

With CAGAGCCG, the “PBM E-score” value amounted to 0.338.

For GAACGGCA, the “PBM E-score” value came out at 0.468.

On to ATTCTTCG, for which the “PBM E-score” value came to 0.00242.

With ATGCGCCG, the “PBM E-score” value stood at 0.413.

Turning to CGCCGCAC, the “PBM E-score” value is 0.478.

For the sequence TTCAACAA, the “PBM E-score” value was 0.167.

As to TCGGCCCA, the “PBM E-score” value is -0.116.

Take CAGGGCGA: the “PBM E-score” value amounted to 0.0902.

ACGAGGCA: the “PBM E-score” value was 0.37.

Consider AATGCGGC, for which the “PBM E-score” value worked out at 0.435.

Turning to CGAACAGA, the “PBM E-score” value was 0.0325.

For the sequence ATCGTACA, the “PBM E-score” value stood at 0.0995.

For AGAGGCGC, the “PBM E-score” value stood at 0.327.

Regarding AAGCCGTG, the “PBM E-score” value was 0.419.

With ACGCCTCA, the “PBM E-score” value worked out at 0.313.

Turning to CACACGGA, the “PBM E-score” value was 0.253.

As to AACGGCTG, the “PBM E-score” value was 0.0994.

For the sequence CACCGTCG, the “PBM E-score” value was -0.114.

On to AGGCGGTA, for which the “PBM E-score” value is -0.0932.

In the case of AGGCTCTC, the “PBM E-score” value was found to be -0.137.

On to GCCCCTAA, for which the “PBM E-score” value was found to be -0.229.

Turning to AGGGCGGC, the “PBM E-score” value was 0.14.

Consider GAACGCCA, for which the “PBM E-score” value is 0.0737.

Consider AGGGCTCA, for which the “PBM E-score” value was determined as -0.101.

With CGCATTAA, the “PBM E-score” value is 0.144.

Consider ATCTATTG, for which the “PBM E-score” value stood at 0.0947.

As to ATTCTCAA, the “PBM E-score” value is 0.152.

For the sequence AAGCGGGT, the “PBM E-score” value is -0.0561.

For the sequence GCATAGAA, the “PBM E-score” value stood at 0.133.

Take ACGAGCCG: the “PBM E-score” value was found to be 0.336.

GACGGCGC: the “PBM E-score” value was found to be 0.451.

Regarding ATGGCTCG, the “PBM E-score” value is -0.0567.

On to CACGAGGC, for which the “PBM E-score” value was determined as 0.415.

On to ACGTTTAT, for which the “PBM E-score” value is 0.0901.

Regarding ATGGAGGC, the “PBM E-score” value was determined as -0.236.

On to CACGAGGG, for which the “PBM E-score” value amounted to -0.253.

In the case of CGATGCCC, the “PBM E-score” value turned out to be 0.0311.

For the sequence GCTTTGGA, the “PBM E-score” value was 0.103.

AAGGCAGG: the “PBM E-score” value was -0.236.

Regarding CGGCATAA, the “PBM E-score” value amounted to 0.358.

CGCGGCTC: the “PBM E-score” value turned out to be 0.464.

For the sequence AAGCAGGG, the “PBM E-score” value stood at -0.156.

For the sequence ATTGGCGC, the “PBM E-score” value is 0.189.

As to ACAAACGG, the “PBM E-score” value turned out to be 0.352.

As for AACGGCTA, the “PBM E-score” value came out at 0.372.

In the case of ATCAGCAT, the “PBM E-score” value is 0.0572.

Take GGCCCGTA: the “PBM E-score” value is -0.0728.

In the case of AATGGCAC, the “PBM E-score” value was 0.275.

Turning to ACAGCCGC, the “PBM E-score” value is 0.25.

Regarding TCCGTCCA, the “PBM E-score” value was -0.122.

Take CCTACTGC: the “PBM E-score” value was 0.107.

For the sequence ATCCGTAG, the “PBM E-score” value was found to be 0.112.

Regarding AGCAGCGC, the “PBM E-score” value came out at 0.0916.

CAATTAGG: the “PBM E-score” value was determined as 0.104.

Take AGAGGCAG: the “PBM E-score” value was -0.125.

In the case of GCGACTGA, the “PBM E-score” value worked out at -0.227.

Turning to GGGCACCC, the “PBM E-score” value was -0.0477.

CGCGCCAA: the “PBM E-score” value was 0.132.

With AATCTACC, the “PBM E-score” value was -0.0419.

Take GTCGCAAA: the “PBM E-score” value is 0.155.

On to GAAATTTC, for which the “PBM E-score” value is -0.153.

As for ATGCGGTC, the “PBM E-score” value was 0.0837.

With ACCGCCCT, the “PBM E-score” value turned out to be -0.14.

For the sequence GCCGGCGC, the “PBM E-score” value stood at 0.346.

For ATCTTGAG, the “PBM E-score” value was found to be -0.0881.

Take CCTCCCAC: the “PBM E-score” value turned out to be -0.132.

In the case of ACGCGGAC, the “PBM E-score” value is 0.0606.

In the case of CAATCCAA, the “PBM E-score” value stood at 0.0601.
